Measured values reported in PubChem BioAssay AID602405 (Broad Institute, 2012).
About 350 (0.097%) of roughly 360,000 compounds were called active. The full list was thinned out, with actives kept by preference. A number with no mark means an inactive call. Rule as the data show it: active = inhibition above about 16% (passing the limit was not always enough); inconclusive = no clear call, values can overlap the other calls; inactive = below that.

The molecules below were run on UDP-N-acetylbacillosamine N-acetyltransferase PglD (Campylobacter jejuni) (assay: C. jejuni PglD acetyltransferase inhibitors, primary screen, biochemical, DTNB colorimetric, single point (AID 602405)). Details: purified PglD enzyme, DTNB colorimetric CoA detection; at 12.5 µM; stronger effect = higher value.
With C[C@H](CO)N1C[C@H](C)[C@H](CN(C)C(=O)Oc2ccc3ccccc3c2)OCc2cnnn2CCCC1=O the inhibition was -0.0925%. With O=C(Cc1ccncc1)N1CCCCN2[C@@H](CO)[C@H](c3ccc(-c4ccncc4)cc3)[C@@H]2C1 the inhibition was 18.4% (active). c1ccc2sc(N3CCNCC3)nc2c1 was tested, and the inhibition was 53.7% (active). COC(=O)[C@H]1[C@H](CO)[C@H]2Cn3c(cccc3=O)[C@H]2N1CC1CC1 showed an inhibition of 3.33%. Molecule c1ccc2sc(C3CCCNC3)nc2c1 (stereo not given) has an inhibition of 3.32%. With CC(=CCOc1ccc2ccc(=O)oc2c1)C1=CC(=O)C(C)(C)O1 the inhibition was 2.27%. With C/C=C/c1ccc([C@H]2[C@H](CO)N3CCCCN(C(=O)Cc4ccncc4)C[C@@H]23)cc1 the inhibition was 4.91%. COC(=O)[C@H]1[C@H](CO)[C@H]2Cn3c(ccc(-c4ccccc4F)c3=O)[C@@H]1N2C(=O)C1CCC1 gave an inhibition of -2.57%. With COc1ccc(-c2ccc([C@H]3[C@H](CO)N4CCCCN(C(=O)Cc5ccncc5)C[C@@H]34)cc2)cc1 the inhibition was 2.61%. O=C(O)[C@H]1[C@H](CO)[C@H]2Cn3c(cccc3=O)[C@@H]1N2C(=O)c1ccccc1 gave an inhibition of 3.27%.
